Assay outcomes: PubChem BioAssay, several laboratories
Hits are enriched below; roughly 12% of the tested compounds scored in any of these assays.
Ins promoter up – insulin promoter activators in MIN6 cells, imaging, high-content screening, mouse beta cells; MIN6 insulin promoter-GFP reporter; hits give high values; z-score at 5 µM; hit rate 0.3% among 190,000; AID 1625, 2009;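 active = z-score above 3 at 5 µM with at least 500 cells counted in the well; inconclusive = wells under 500 cells, flagged as cytotoxic or low count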
KCC2 mod – KCC2 cotransporter modulators, thallium flux, primary screen, cell-based, HEK293 KCC2, FluoZin-2 fluorescence, MLSMR | Solute carrier family 12 member 5 (Homo sapiens), Q9H2X9 | KCC2 cells, thallium flux FluoZin-2 fluorescence | AID 1456, 2008 | B-score of Tl+ flux slope (higher = more flux/activation; lower = inhibition) at 10 µM | hit rate 2.2% among 190,000;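 active = thallium flux slope and its plate-corrected score both differing from the plate sample mean at a set confidence after two filtering rounds, in either direction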;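 also: slope of fluorescence scaled to starting intensity during 10 to 20 s after thallium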
Target sequence (Q9H2X9 whole entry, looked up): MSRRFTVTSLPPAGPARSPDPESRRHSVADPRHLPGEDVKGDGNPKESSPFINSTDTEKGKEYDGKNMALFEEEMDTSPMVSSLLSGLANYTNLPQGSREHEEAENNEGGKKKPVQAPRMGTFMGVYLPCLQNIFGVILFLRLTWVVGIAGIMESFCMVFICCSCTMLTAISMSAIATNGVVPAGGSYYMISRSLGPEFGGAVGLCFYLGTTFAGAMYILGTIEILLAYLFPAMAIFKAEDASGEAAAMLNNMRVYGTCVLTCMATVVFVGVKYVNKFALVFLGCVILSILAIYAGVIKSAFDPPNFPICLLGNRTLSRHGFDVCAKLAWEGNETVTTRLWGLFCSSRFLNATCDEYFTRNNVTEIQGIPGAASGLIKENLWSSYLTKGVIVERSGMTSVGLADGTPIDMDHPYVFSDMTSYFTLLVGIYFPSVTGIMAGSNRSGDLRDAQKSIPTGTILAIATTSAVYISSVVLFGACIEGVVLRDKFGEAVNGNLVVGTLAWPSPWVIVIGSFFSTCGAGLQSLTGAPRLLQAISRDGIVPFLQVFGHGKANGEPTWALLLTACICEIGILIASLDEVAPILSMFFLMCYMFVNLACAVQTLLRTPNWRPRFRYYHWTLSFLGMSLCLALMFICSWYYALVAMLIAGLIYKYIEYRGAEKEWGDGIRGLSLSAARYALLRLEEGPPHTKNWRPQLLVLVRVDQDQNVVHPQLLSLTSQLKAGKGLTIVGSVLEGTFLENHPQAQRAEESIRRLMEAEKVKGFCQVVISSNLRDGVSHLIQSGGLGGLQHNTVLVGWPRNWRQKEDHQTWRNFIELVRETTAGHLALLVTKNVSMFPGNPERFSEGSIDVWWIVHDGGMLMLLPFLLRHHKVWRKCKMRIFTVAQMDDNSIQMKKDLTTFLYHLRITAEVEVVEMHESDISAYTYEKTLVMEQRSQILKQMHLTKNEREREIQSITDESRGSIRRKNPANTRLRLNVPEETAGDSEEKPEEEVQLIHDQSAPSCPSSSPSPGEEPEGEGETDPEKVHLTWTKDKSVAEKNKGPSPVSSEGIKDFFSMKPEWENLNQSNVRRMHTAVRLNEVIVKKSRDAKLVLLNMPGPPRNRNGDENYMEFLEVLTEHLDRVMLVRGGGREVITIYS
ROMK mod – ROMK potassium channel modulators, primary screen, cell-based, thallium flux, MLSMR library | ATP-sensitive inward rectifier potassium channel 1 (Homo sapiens), P48048 | Tet-inducible ROMK, thallium flux fluorescence; actives lie on both sides | B-score at 10 µM | hit rate 2% among 130,000;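 active = signal ratio slope over the read window, or its plate-corrected B-score, at least 3 SD from the plate mean, either direction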;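 also: B-score of the F/F0 ratio slope over 7 to 12 s after thallium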
WT yeast gro inh – growth inhibition of WT strain, primary screen, mitochondrial fusion inhibitor project, WT and mutant strains, chemical genetic; mitochondrial fusion phenotypic screen; inhibition, % at 10 µM; hit rate 2.1% among 190,000; AID 1362, 2008; in the data active = inhibition above about 58%; tested in S. cerevisiae
Insulin prom inh – inhibitors of insulin promoter-driven GFP, primary screen, imaging, TRM-6 cells (human fetal islet line), eGFP reporter, cell count; inhibition, % at 2 µM; hit rate 0.9% among 130,000; reporter expression induced with tamoxifen;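 active = inhibition above the mean plus 3 SD, with well images judged a real hit on visual review, cut at about 60% in these data, passing the limit was not always enough; inconclusive = inhibition over the cutoff but images rejected on review; inactive = inhibition not above the cutoff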
Lmaj promast – Leishmania major promastigote growth inhibition, primary screen | Leishmania major promastigotes, resazurin fluorescence viability | inhibition, % at 10 µM | hit rate 9% among 200,000; in the data active = inhibition above about 50%;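 also: promastigotes grown with compound for 44 hours at 28 °C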
ROMK hit retest – ROMK channel modulator hit retest, confirmation, cell-based, thallium flux, duplicate, resupplied hits; shares compounds with ROMK mod; fluorescence ratio; hits give low values; normalized thallium flux (F/F0 slope) at 10 µM; hit rate 54% among 3,000; AID 1917, 2009;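 active = Flux at 10 µM at least 3 SD below or above vehicle control mean in one or both replicates; inconclusive = no clear call, values can overlap the other calls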
Large screens that a line does not name were inactive (follow-up assays come after a bar, where shown).

Cn1c(CNc2ccccc2)nc2ccccc21	none (no result: ROMK mod)
S=C(NCCc1ccccc1)N1CCN(C2CCCCC2)CC1	ROMK mod -2.75 (no result: Insulin prom inh) | ROMK hit retest 0.0628
COc1cc(C(=O)N/N=C/c2sccc2C)cc(OC)c1OC	ROMK mod 5.1 | ROMK hit retest inconclusive
CCOC(=O)c1cnc(-n2nc(C)cc2C)nc1NC	none (no result: ROMK mod, Insulin prom inh)
c1csc(-c2noc(CN3CCOCC3)n2)c1	none (no result: ROMK mod, WT yeast gro inh, Insulin prom inh, Lmaj promast)
COc1cc(OC)cc(C(=O)NNC(=O)c2ccc(S(=O)(=O)N3CC(C)OC(C)C3)cc2)c1 (stereo not given)	none (no result: Ins promoter up, Insulin prom inh)
COc1ccccc1-c1cc(C(=O)N2CCN(c3ccccc3OC)CC2)no1	ROMK mod 3.3 (no result: Insulin prom inh) | ROMK hit retest inactive
CCOC(=O)CSc1ncnc2c1c(-c1ccccc1)cn2-c1ccc(OC)cc1	none (no result: ROMK mod, Insulin prom inh)
Cc1nnc(N/N=C/c2ccc(-c3ccccc3F)o2)n1N	ROMK mod -2.5 | ROMK hit retest 0.059
Cc1cc(=O)[nH]c(SCCOc2cccc(C(F)(F)F)c2)n1	none
CC(=O)c1ccc(N2CCN(C(=S)Nc3cc(C)ccc3C)CC2)cc1	none
C/C(=N/NC(=O)c1cnccn1)c1cccs1	none (no result: ROMK mod)
CCOC(=O)c1c(CSc2ccccc2)n(C)c2cc(Br)c(OCC(O)CNC(CO)(CO)CO)cc12 (stereo not given)	ROMK mod -5.2 | ROMK hit retest 0.056
CSc1nccc(-c2nn(-c3ccc(C)cc3)ccc2=O)n1	ROMK mod 4.4, Lmaj promast 100 (no result: KCC2 mod) | ROMK hit retest inactive
Cc1nn(-c2ccccc2)c2nc(=O)n(-c3ccccc3)cc12	none (no result: ROMK mod, Insulin prom inh)
COc1cccc(-c2cc(C(=O)NCc3cccs3)no2)c1	ROMK mod -2.1 (no result: WT yeast gro inh, Insulin prom inh, Lmaj promast) | ROMK hit retest inactive
CN(CC1CCOCC1)C(=O)CC1C(=O)NCCN1Cc1ccc(-c2ccccc2)cc1 (stereo not given)	ROMK mod -4.1 (no result: Insulin prom inh) | ROMK hit retest inactive
OC1(c2ccccc2)CCN(Cc2ccccc2)C2CCCCC21 (stereo not given)	ROMK mod -4.5, Lmaj promast 97 | ROMK hit retest 0.067
COc1cc(NC(=O)c2cc(-c3cccs3)on2)cc(OC)c1OC	ROMK mod 4.1 (no result: Insulin prom inh) | ROMK hit retest inactive
COc1cc(C2C(C#N)=C(N)Oc3cc(O)ccc32)cc2c1OCO2 (stereo not given)	none
COC(=O)/C(=C/c1c[nH]c2ccccc12)[N+](=O)[O-]	ROMK mod -3.8 (no result: Insulin prom inh) | ROMK hit retest 0.062
COc1cccc(-n2nnnc2S(C)(=O)=O)c1	ROMK mod -3.5, Lmaj promast 97 (no result: Ins promoter up, KCC2 mod) | ROMK hit retest 0.063
CO/N=C/c1ccc(N2CCN(C(=O)c3ccc(C)cc3)CC2)c([N+](=O)[O-])c1	Insulin prom inh inconclusive (no result: ROMK mod)
CC(C)C1OC2c3cccc4cccc(c34)C2N1c1ccccc1 (stereo not given)	none (no result: Ins promoter up)
CC(=N/O)/C(C)=N\NC(=O)c1ccccn1	ROMK mod -3.9 | ROMK hit retest inactive
COc1ccc(CNCCC(c2ccccc2)c2ccc3c(c2)OCO3)cc1 (stereo not given)	Lmaj promast 100 (no result: Ins promoter up, ROMK mod) | ROMK hit retest 0.053
CN(C)c1cccc(C(=O)OC(C(=O)Nc2ccc([N+](=O)[O-])cc2Br)c2ccccc2)c1 (stereo not given)	none (no result: ROMK mod, Insulin prom inh)
COc1cc(CN2CCN(C(=O)CC(C)C)CC2)cc(OC)c1OC	none (no result: ROMK mod) | ROMK hit retest inactive
CN(Cc1ccccc1)C(=O)COc1ccc(Br)cc1Cl	none (no result: WT yeast gro inh, Insulin prom inh, Lmaj promast)
CCCCNC(=O)CCSc1ccc(C)cc1	none (no result: ROMK mod)
N/C(Cc1ccc(Cl)cc1)=N\OC(=O)c1ccccc1	none (no result: Ins promoter up, ROMK mod)
CC(CN1CCNCC1)(NS(=O)(=O)c1ccccc1)c1ccccc1 (stereo not given)	ROMK mod -4.46 (no result: KCC2 mod) | ROMK hit retest 0.0619
CS(=O)(=O)N1CCc2cc(-c3csc(NC(=O)Cc4ccccc4)n3)ccc21	none (no result: ROMK mod)
CCOC(=O)N1CCN(S(=O)(=O)c2ccc3c(c2)SC(C)C(=O)N3)CC1 (stereo not given)	none (no result: Ins promoter up, ROMK mod) | ROMK hit retest 0.0674
CCc1ccc2[nH]c3nc(SCC(=O)NNC(=O)c4ccc(C(C)(C)C)cc4)nnc3c2c1	none (no result: KCC2 mod, ROMK mod)
COc1cccc(CNn2cnnc2)c1OCc1ccc(F)cc1	none (no result: ROMK mod)
CC(=O)/C(=C/c1ccccc1)C(=O)Nc1ccccc1C	ROMK mod -3.6, Lmaj promast 96 (no result: Insulin prom inh) | ROMK hit retest 0.048
Cn1c(CNC(=O)Nc2ccccc2Cl)nnc1SCc1ccccc1	none (no result: ROMK mod, Insulin prom inh)
O=C(/C=C/c1cn(CC(O)CN2CCOCC2)c2ccccc12)c1cccs1 (stereo not given)	none (no result: ROMK mod, WT yeast gro inh, Insulin prom inh, Lmaj promast) | ROMK hit retest 0.039
OC(COc1cccc(OCC(O)CN2CCOCC2)c1)CN1CCOCC1 (stereo not given)	none (no result: Insulin prom inh)
COc1ccc(-c2nnn(CC(=O)N(c3cccc(O)c3)C(C)C(=O)NC3CCCC3)n2)cc1OC (stereo not given)	none (no result: Insulin prom inh)
Cc1ccc(NC(=O)CSC(C)C(=O)NCCc2ccccn2)cc1 (stereo not given)	ROMK mod -2.8 (no result: Insulin prom inh) | ROMK hit retest inactive
O=C(C1=C[C@@H](c2ccc(Br)cc2)C[C@@H](OCCCCO)O1)N1CCN(Cc2ccc3c(c2)OCO3)CC1	none (no result: ROMK mod, Insulin prom inh)
CCOC(=O)N1CCN(S(=O)(=O)c2ccc3c(c2)OCC(=O)N3)CC1	ROMK mod -2.46 (no result: Insulin prom inh) | ROMK hit retest 0.0578
O=C(NCCO)c1cc2c(s1)CCC2	none (no result: ROMK mod)
Cc1nc(C)n(CC(O)COc2ccc3c(c2)CCC3)n1 (stereo not given)	none (no result: KCC2 mod, ROMK mod)
CCOc1ncccc1C(=O)N1CCN(c2cc(Cl)ccc2C)CC1	ROMK mod 3.3 (no result: Insulin prom inh) | ROMK hit retest inactive
CC(=O)Nc1ccc(S(=O)(=O)N2c3ccccc3C(C)=CC2(C)C)cc1	ROMK mod 2.1, Lmaj promast 100 (no result: Insulin prom inh) | ROMK hit retest inactive
NC1=CC(=O)c2cccc3cccc1c23	ROMK mod -3.8 (no result: Ins promoter up, KCC2 mod, WT yeast gro inh) | ROMK hit retest 0.051
COc1ccc(CCNC(=O)c2ccc(-c3ccc([N+](=O)[O-])cc3)o2)cc1OC	none (no result: Ins promoter up, ROMK mod, Insulin prom inh) | ROMK hit retest inactive
CC(=O)c1cc2ccc(O)cc2oc1=O	ROMK mod -6.4 (no result: WT yeast gro inh, Insulin prom inh, Lmaj promast) | ROMK hit retest 0.0504
CCC(C)(C)NC(=O)C(c1cccn1C)N(C(=O)Cn1nnc2ccccc21)c1ccc(OC)cc1OC (stereo not given)	ROMK mod -3.5 (no result: Ins promoter up) | ROMK hit retest 0.051
NS(=O)(=O)c1ccc(NCc2cc(Cl)ccc2OCc2ccccc2F)cc1	none (no result: KCC2 mod, ROMK mod, Insulin prom inh)
CCCc1nnc(N2C(=O)c3cccc4cccc(c34)C2=O)s1	ROMK mod 2.3 (no result: KCC2 mod) | ROMK hit retest inactive
CN1CCN(c2ccc([N+](=O)[O-])cc2/C=N/NC(=O)c2cccc([N+](=O)[O-])c2)CC1	ROMK mod -2.3 | ROMK hit retest 0.058
COc1ccc(NC(=O)c2cc3cccc(OC)c3oc2=Nc2ccc(C(=O)O)cc2)cc1OC	ROMK mod -4.4 (no result: Insulin prom inh) | ROMK hit retest 0.054
